Peg3 prom inh-1: Peg3 promoter activity inhibition; inhibition, % at 20 µM; HeLa PEG-Prom luciferase reporter, luminescence, overnight; AID 588405; hit rate 1.7% among 360,000;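 active means inhibition of at least 50% at 20 µM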
CF NFkB block: cystic fibrosis NF-kB activation inhibition; KKLEB NF-kB-GFP reporter, PAF-induced, GFP fluorescence overnight; inhibition, % at 5 µM; hit rate 0.86% among 360,000;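 active means at least 50% inhibition at 5 µM, scaled per plate between neutral and stimulator controls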;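 further: PAF is a Pseudomonas aeruginosa culture filtrate used as stimulus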
HIF-2a inh: blocks HIF-2a reporter activity | AID 624352 | inhibition, % at 18.8 µM | hit rate 0.72% among 360,000 | 786-0 RCC cells HIF-2a reporter, luciferase luminescence, overnight;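 active means inhibition of the luminescence signal of 40% or more relative to plate controls, in a single-dose primary screen at 18.75 µM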
KKLEB cytotox: reduces viability of KKLEB cystic fibrosis airway cells. KKLEB CF airway cells viability, ATPlite luminescence, overnight; active compounds read low; cells stimulated with P. aeruginosa culture filtrate. activity change (cytotoxicity), % at 5 µM. hit rate 0.36% among 360,000;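 active means corrected activity change at or below -50% at 5 µM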
Shn3 inh set2: Schnurri-3 reporter inhibition in Clone20 osteoblasts; inhibition, % at 12.5 µM; Clone20 osteoblast Shn3 3'UTR firefly luciferase, 24 h; hit rate 0.52% among 360,000; AID 588674;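 active means mean inhibition of at least 75% with every replicate also reaching 75%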
Peg3 prom inh-2: Peg3 promoter inhibition confirmation; shares compounds with Peg3 prom inh-1; HeLa PEG-Prom luciferase reporter, luminescence, overnight; inhibition, % at 20 µM; hit rate 84% among 1,300;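 active means at 20 µM dose, 40% or more inhibition averaged across four replicates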
CF NFkB inh conf: confirmation of cystic fibrosis induced NF-kB inhibitors; shares compounds with CF NFkB block; KKLEB CF airway cells, PAF-induced NF-kB-GFP fluorescence, overnight; inhibition, % at 5 µM; hit rate 64% among 1,300; in the data active means inhibition above about 40%;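 further: stimulus PAF is a Pseudomonas aeruginosa filtrate and not platelet activating factor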
Mdm2-MdmX confirm: confirmation of inhibitors of human Mdm2/MdmX interaction, set 2; inhibition, % at 8 µM; hit rate 99% among 740; AID 504601; SaOS-2 split-luciferase Mdm2/MdmX complementation, luminescence; shares compounds with HIF-2a inh;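 active means mean inhibition of the luminescence signal across two replicates at or above 26 percent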
HIF-2a inh conf: HIF-2a inhibition, single concentration confirmation; shares compounds with HIF-2a inh; 786-0 RCC cells, HIF-2a luciferase reporter luminescence, overnight; inhibition, % at 18.8 µM; hit rate 56% among 1,800;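 active means mean inhibition across four replicates of at least 40 percent at the single tested concentration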
HIF-1a cs: counter-screen for HIF-2a inhibitors: HIF-1a inhibition in MiaPaCa-2 cells | shares compounds with HIF-2a inh | MiaPaCa-2 HIF-1a luciferase reporter, desferoxamine, overnight | inhibition, % at 18.8 µM | hit rate 72% among 1,800;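 active means mean inhibition of the reporter signal across four replicates at the single tested dose of 50% or more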
Of the large screens only hits and unclear results are named; the others gave an inactive call (follow-up assays come after a bar, where shown). Sampled rows, rich in hits. Any-hit rate of the full collection: about 2.6%.

CC12CC(=O)C3C(CCC4CC(=O)C=CC43C)C1CCC2=O (stereo not given)	CF NFkB block 65.9 | CF NFkB inh conf inactive
COC(=O)C1=C(c2cc3ccccc3s2)C[C@@H]2CC[C@H]1N2C(=O)N1CCOCC1	none
O=c1c2ccccc2nc(CSc2ncnc3nc[nH]c23)n1-c1ccc(Cl)c(Cl)c1	Peg3 prom inh-1 60.2 | Peg3 prom inh-2 45.1
COC(COC(N)=O)C1=C(N2CC2)C(=O)C(C)=C(N2CC2)C1=O (stereo not given)	Peg3 prom inh-1 97.9, CF NFkB block 88.6 | Peg3 prom inh-2 97.2
O=C1NCN(c2ccccc2)C12CCN(C(c1cccs1)c1nnnn1Cc1ccccc1)CC2 (stereo not given)	Peg3 prom inh-1 50.0 | Peg3 prom inh-2 40.5
Cc1ccc(-c2nc3ccccc3c(=O)n2-c2cccc(O)c2)cc1	none
CCOC(=O)[C@]12Cc3cc(OC)ccc3[C@H]1N(Cc1ccccc1)C(=O)c1ccccc12	none
CCOC(=O)Cn1cc([N+](=O)[O-])nc1[N+](=O)[O-]	none
CC(=O)c1c(C)n(C2CCCCC2)c2ccc(O)cc12	CF NFkB block 96.4 | CF NFkB inh conf 100.0 | Mdm2-MdmX confirm 84.6
CCOC(=O)c1c(-n2c(C)cc(C=C3C(=O)NC(=S)NC3=O)c2C)sc2c1CCCC2	Peg3 prom inh-1 108.8, HIF-2a inh 77.2 | Peg3 prom inh-2 62.2
COc1ccc(C2NCCc3[nH]cnc32)cc1 (stereo not given)	none
Cc1ccccc1C(=O)N1Cc2cnnn2-c2ccccc2C1C#N (stereo not given)	none
COc1ccc(-n2nnnc2C(CCc2ccccc2)N2CCC(n3c(=O)[nH]c4ccccc43)CC2)cc1 (stereo not given)	Peg3 prom inh-1 98.8, CF NFkB block 75.0 | CF NFkB inh conf 88.2
COc1ccccc1C=C1C(=O)NC(=S)NC1=O	none
O=C(N/N=C/c1c(O)n(-c2cccc3ccccc23)c(=O)[nH]c1=O)c1ccncc1	none
COc1ccc(-n2c(C)nc3ccccc3c2=O)c([N+](=O)[O-])c1	none
O=[N+]([O-])c1ccc(NC2CCCC2)c2ccncc12	none
COc1ccc(-n2c(-c3ccccc3[N+](=O)[O-])nc3ccccc3c2=O)cc1	none
O=[N+]([O-])c1ccc(NC2CCN(Cc3ccccc3)CC2)c2ccncc12	Peg3 prom inh-1 67.3 | Peg3 prom inh-2 77.7
C=Cn1ccnc1P(O)(=S)c1nc(C)c(CCOC(C)=O)s1 (stereo not given)	none
CC[n+]1c(-c2ccccc2)c2cc(N)ccc2c2ccc(N)cc21	Peg3 prom inh-1 55.3 | Peg3 prom inh-2 87.3
C[C@H]1CCCC(=O)CCC/C=C/c2cc(O)cc(O)c2C(=O)O1	CF NFkB block 51.4 | CF NFkB inh conf 58.2
C[C@@H]1O[C@@H](O[C@@H]2C=C3CCC4C(CC[C@]5(C)[C@@H](c6ccc(=O)oc6)CC[C@]45O)[C@@]3(C)CC2)[C@H](O)[C@H](O)[C@H]1O (stereo not given in full)	Peg3 prom inh-1 94.7, CF NFkB block 87.9, HIF-2a inh 90.4, KKLEB cytotox -62.2 | Peg3 prom inh-2 96.9 | Mdm2-MdmX confirm 86.6 | HIF-2a inh conf 43.3 | HIF-1a cs 105.4

Screening results deposited in PubChem by several laboratories.
